Only some compounds are listed: those with a hit (about 2.7% of all), similar ones and a draw of the others.
KKLEB tox: reduces viability of KKLEB cystic fibrosis airway cells; KKLEB CF airway cells viability, ATPlite luminescence, overnight; stronger effect = lower value; cells stimulated with P. aeruginosa culture filtrate; activity change (cytotoxicity), % at 5 µM; hit rate 0.36% among 360,000;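 active = corrected activity change at or below -50% at 5 µM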
MITF TRPM1 inh: MITF TRPM1 promoter inhibition in SK-MEL-5 cells; SK-MEL-5 TRPM1 promoter luciferase, 24 h; inhibition, % at 12.5 µM; hit rate 0.83% among 330,000; AID 488899;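 active = mean inhibition across replicates of 60% or more, whatever share of single replicates reaches that level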
CF NFkB block: inhibitors of cystic fibrosis induced NF-kB; hit rate 0.86% among 360,000; inhibition, % at 5 µM; AID 588850; KKLEB NF-kB-GFP reporter, PAF-induced, GFP fluorescence overnight;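 active = at least 50% inhibition at 5 µM, scaled per plate between neutral and stimulator controls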;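 note: PAF is a Pseudomonas aeruginosa culture filtrate used as stimulus; plate controls were PAF-stimulated DMSO wells for no effect and unstimulated DMSO wells for full effect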
Shn3 3UTR inh: reduces Shn3 3'UTR luciferase signal in osteoblasts. hit rate 0.52% among 360,000. AID 588674. inhibition, % at 12.5 µM. Clone20 osteoblast Shn3 3'UTR firefly luciferase, 24 h;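 active = mean inhibition of at least 75% with every replicate also reaching 75%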;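 note: 0% = median of neutral control wells and 100% = pilot-screen positive control compound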
Peg3 prom inh: Peg3 promoter activity inhibition; HeLa PEG-Prom luciferase reporter, luminescence, overnight; inhibition, % at 20 µM; hit rate 1.7% among 360,000;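 active = inhibition of at least 50% at 20 µM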
HIF-2a inh: blocks HIF-2a reporter activity; inhibition, % at 18.8 µM; AID 624352; hit rate 0.72% among 360,000; 786-0 RCC cells HIF-2a reporter, luciferase luminescence, overnight;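 active = inhibition of the luminescence signal of 40% or more relative to plate controls, in a single-dose primary screen at 18.75 µM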
CF NFkB inh conf: CF NF-kB inhibition confirmation, single concentration. shares compounds with CF NFkB block. KKLEB CF airway cells, PAF-induced NF-kB-GFP fluorescence, overnight. inhibition, % at 5 µM. hit rate 64% among 1,300. AID 602472; in the data active = inhibition above about 40%;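 note: stimulus PAF is a Pseudomonas aeruginosa filtrate and not platelet activating factor; plate controls were DMSO wells with stimulus for no effect and unstimulated DMSO wells for full effect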
The depositor's hits bear a star; · = no result shown; ! = not confirmed by another sample.

SMILES	KKLEB tox	MITF TRPM1 inh	CF NFkB block	Shn3 3UTR inh	Peg3 prom inh	HIF-2a inh	CF NFkB inh conf
CC(=O)N1N=C(c2ccco2)CC1c1cccs1 (stereo unspecified)	-2.4	10.8	-0.4	-12.3	1.6	-1.3	·
CC(C)(C)c1ccc(C(=O)c2c[nH]c(C(=O)NCc3cccnc3)c2)cc1	8.1	-10.9	9.9	25.8	-78.7	-86.8	·
CC[C@H](C)[C@@H](CN[C@H](CCCCNC)CNC)NCC1CCCC1	2.2	2.6	0.1	4.1	-9.2	11.0	·
CC(=O)c1cccc(NC(=O)Nc2cccnc2)c1	-5.2	-6.0	56.7*	13.0	-18.6	-7.4	77.0*
O=C(NCc1ccc(F)cc1)C(c1ccccc1)N(C(=O)c1csnn1)c1ccccc1 (stereo unspecified)	3.1	-3.0	61.0*	14.9	40.2	23.9	16.7
OCc1cccc(-c2cnc3c(Nc4cccc(OC(F)(F)C(F)F)c4)nccn23)c1	-12.8	·	7.1	13.8	-210.0	-247.4	·
NS(=O)(=O)c1ccc(CCNc2nn3c(-c4cccc(OC(F)(F)F)c4)cnc3s2)cc1	-41.0	·	52.8*	82.9	101.6*	23.0	69.9*
Cc1ccc(NC(=O)CSc2ncnc3ccccc23)cc1S(=O)(=O)N1CCOCC1	-20.8	13.2	55.9*	8.7	19.0	28.8	72.8*
CC(C)n1c(SCc2ccccc2F)nc2c1c(=O)n(C)c(=O)n2C	-5.2	-9.6	56.8*	21.8	24.8	21.1	58.4*
CC1=C(C(=O)N2CCOCC2)CC(CC(=O)NC2CCCC2)C(=O)N1CCCN1CCCC1=O (stereo unspecified)	0.0	·	-9.9	0.6	-10.7	9.4	·
CCCCNC(=O)C(NC(=O)c1cnc(C)cn1)C(=O)c1ccccc1 (stereo unspecified)	·	·	·	·	·	12.2	·
Cc1nc(C)c(-c2csc(Nc3cccc(O)c3)n2)s1	9.0	-42.5	-24.9	-5.0	-245.1	-275.8	·
COc1cc(-c2nnc(NC(=O)CCS(=O)(=O)c3ccc(F)cc3)o2)cc(OC)c1OC	-29.5	2.0	54.1*	-25.0	-10.0	-2.7	34.2
COc1cccc(CN(C)C(=O)c2cccc(S(=O)(=O)Nc3cccc(C)c3)c2)c1OC	14.4	-7.2	9.8	12.4	22.3	10.0	·
CN(C)C(CNC(=O)C1CCN(S(=O)(=O)c2ccccc2)CC1)c1ccccc1 (stereo unspecified)	29.8	-0.2	71.2*	-7.3	-3.9	-7.2	0.0
COc1ccccc1Cn1c(=O)c2ccccc2n2c(SCc3csc(C)n3)nnc12	5.3	4.7	-13.2	2.2	15.3	19.0	·
CCC(=O)c1ccc(O)c(CC=C(C)C)c1	-8.2	2.0	57.4*	-6.1	-3.3	20.0	64.4*
COC(C/C=C/C(=O)[C@H](C)OCc1ccccc1)OC	-16.4	0.3	58.4*	-62.1	20.4	14.7	-34.6
Cc1ccc(NC(=O)c2nc[nH]c2C(=O)N(C)CCO)cc1	-6.7	·	14.7	-14.9	-1.1	-13.0	·
COc1cc(-c2cc(C(=O)Nc3ccc(S(=O)(=O)NCc4ccco4)cc3)c3ccccc3n2)cc(OC)c1OC	7.9	9.7	64.5*	-1.5	58.5*	10.8	97.7*
Cc1ccc(S(=O)(=O)Oc2ccc(/C=N/NC(=O)c3nn(C)cc3[N+](=O)[O-])cc2)cc1	-34.0	0.6	51.0*	5.3	-50.2	1.4	-56.6
COc1ccc(CCNC(=O)c2cccc([N+](=O)[O-])c2)cc1OC	6.3	-7.4	62.1*	14.4	6.6	29.4	22.3
COC(=O)N1C(=O)[C@](c2ccccc2)(C2CCCC2)N1C(=O)OC	-15.5	13.5	10.7	10.8	29.9	26.7	·
O=C1/C(=C/c2cccnc2)CCc2c1[nH]c1ccccc21	-13.7	-81.0	70.5*	55.1	-126.9	-199.6	84.3*
CCCC(=O)N1CCN(c2ccc(NC(=O)c3ccc([N+](=O)[O-])o3)cc2Cl)CC1	-35.9	90.7*	73.9*	95.8*	110.8*	90.3*	35.1
SMILES	KKLEB tox	MITF TRPM1 inh	CF NFkB block	Shn3 3UTR inh	Peg3 prom inh	HIF-2a inh	CF NFkB inh conf
O=C(N1CCN(c2ccccn2)CC1)C(Cl)(Cl)Cl	10.0	-15.2	-17.6	-15.5	-67.0	-59.3	·
O=C(NCc1ccccc1)C(c1ccccc1)N(C(=O)c1csnn1)c1ccccc1 (stereo unspecified)	-6.3	9.3	19.2	10.5	31.2	17.6	·
CCCCNc1cc(C(=O)O)cc(S(N)(=O)=O)c1Oc1ccccc1	23.6	-5.3	61.5*	-9.2	3.6	23.7	1.3
Cc1cccc(NC(=O)c2nc[nH]c2C(=O)NCCCNC(=O)c2[nH]cnc2C(=O)Nc2cccc(C)c2)c1	-24.8	-14.2	63.9*	9.1	93.0*	5.0	78.7*
COc1cc(OC)nc(Nc2nc(C(N)Cc3ccccc3)cs2)n1 (stereo unspecified)	-0.9	·	-8.2	2.1	45.0	-5.8	·
CS(=O)(=O)c1ccc2nc(NC(=O)Nc3cccc(Cl)c3)sc2c1	-32.4	-37.2	63.5*	-2.8	-60.2	-133.6	66.0*
Cc1nn(-c2ccccn2)c2c1-c1nc(N)ncc1CC2	-11.5	-100.3	57.9*	-63.9	-235.1	-163.1	54.4*
CCCc1nnc(NC(=O)c2nc(S(=O)(=O)Cc3ccc(C)cc3)ncc2Cl)s1	-32.9	69.2*	90.5*	91.3*	102.8*	-0.9	91.2*
O=[N+]([O-])c1cccc(-c2ccc(/C=N/Nc3nc(N4CCCCC4)nc(N4CCCCC4)n3)o2)c1	-16.7	-2.3	55.3*	17.1	68.7*	29.9	39.2
Cc1ccc(C(=Cc2ccc([N+](=O)[O-])cc2)C(=O)O)cc1	0.0	·	-26.2	-19.6	-26.7	1.6	·
Clc1ccc(CSc2nnc(-c3ccncc3)o2)cc1	-4.8	-21.5	70.4*	1.8	-14.3	-42.1	61.6*
CCOC(=O)C1(C)CCN1C(=O)c1ccc2c(c1)CCO2 (stereo unspecified)	-8.1	·	10.9	-3.2	-4.1	-8.3	·
CCOc1ccc2[nH]c3c(N4CCN(C(=O)c5ccco5)CC4)ncnc3c2c1	11.5	·	-30.7	14.1	32.3	23.4	·
C[C@H]1Cn2cnc(C(=O)Nc3cccc(Cl)c3)c2C(=O)N1	14.0	·	61.9*	10.8	38.6	-6.4	91.1*
O=C(Nc1ccnn1C1CCN(C(=O)c2cccnc2)CC1)c1cccc(F)c1	12.6	·	4.6	-1.4	-4.2	6.5	·
CCc1c(C)nc2ccc(Br)cc2c1SCCC#N	-18.8	-8.2	73.2*	11.7	18.2	22.7	89.2*
CC1=C(c2ccccc2)C(O)(c2ccccc2)C(C)C1=O (stereo unspecified)	3.4	19.3	10.9	-1.0	35.9	16.0	·

Screens deposited in PubChem BioAssay by several laboratories.
